# Compounds with a hit are over-represented: about 12% of the library has one in this group of screens.
# HP1b binding inh: HP1-beta chromodomain-methylated histone interaction inhibition | 390,000 compounds, 0.56% hits | AlphaScreen HP1-beta / biotin-H3K9me3 peptide binding | Potency, µM (doses to about 114 µM), for the others: top-dose activity change, negative = inhibition, most hits filed as inhibitors | AID 540317 | P83916; further: nearly all actives have a fitted effect of over 70% in size
#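 Compound inhibition of the preformed complex between 50 nM HP1-beta and 50 nM biotinylated H3K9me3 peptide was read by AlphaScreen. Buffer was PBS pH 7.4 with 0.01% Tween-20. Incubations ran 30 min at room temperature, with 10 ug/mL donor/acceptor beads.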
# Sfp inh: blocks B. subtilis Sfp PPTase activity; Q9F4F7; Biochemical Sfp PPTase activity, qHTS; Potency, µM, for inactives: largest response in the series, negative = inhibition, hits mostly inhibitors; 310,000 compounds, 3.5% hits; AID 1490;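 further: the enzyme is Sfp with the accession as filed and its product quenches rhodamine fluorescence; 0% = enzyme reaction without inhibitor and -100% = no enzyme wells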
#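 Reaction rates are the 30-min fluorescence difference (ex 525, em 598 nm) in wells containing 15 nM Sfp, 5 uM rhodamine-CoA and 12.5 uM BHQ-2-YbbR at pH 7.6 with 10 mM MgCl2.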
# G9a inh: G9a (human) methyltransferase inhibition; Potency, µM (titrated, usually from 102 µM), inactives show at the top dose activity, negative = inhibition, usual class: inhibitors; Q96KQ7; G9a H3K9 monomethylation, AlphaScreen, 2 h; 350,000 compounds, 8.8% hits; further: on the % scale 0 is the no-effect control and ±100 the full control effect; nearly all actives have a fitted effect of over 75% in size
#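 Chemiluminescent proximity detection of H3K9 monomethylation, read after 10 min bead incubation in the dark. Reaction: 20 nM G9a, 500 nM biotin-H3K9 peptide, 20 uM SAM cofactor, 2 h, room temperature, following 15 min enzyme-compound preincubation.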
# JMJD2A Tudor inh: blocks the human JMJD2A Tudor domain; O75164; AlphaScreen JMJD2A-Tudor / H3K4me3 peptide binding; Potency, µM (top dose mostly 114 µM), for the others: top-dose activity change, negative = inhibition, usual class: inhibitors; 390,000 compounds, 4.4% hits; AID 504339; further: on the % scale 0 is the no-effect control and ±100 the full control effect; nearly all actives have a fitted effect of over 50% in size
# BAZ2B inh: BAZ2B (human) inhibition. AlphaScreen BAZ2B-H3K14Ac peptide displacement. Potency, µM (titrated, usually from 114 µM), for inactives: top-dose activity change, negative = inhibition, hits mostly inhibitors. 360,000 compounds, 4.4% hits. AID 504333; further: on the % scale 0 is the no-effect control and ±100 the full control effect; nearly all actives have a fitted effect of over 60% in size
# Target sequence (Q9UIF8 whole entry, looked up): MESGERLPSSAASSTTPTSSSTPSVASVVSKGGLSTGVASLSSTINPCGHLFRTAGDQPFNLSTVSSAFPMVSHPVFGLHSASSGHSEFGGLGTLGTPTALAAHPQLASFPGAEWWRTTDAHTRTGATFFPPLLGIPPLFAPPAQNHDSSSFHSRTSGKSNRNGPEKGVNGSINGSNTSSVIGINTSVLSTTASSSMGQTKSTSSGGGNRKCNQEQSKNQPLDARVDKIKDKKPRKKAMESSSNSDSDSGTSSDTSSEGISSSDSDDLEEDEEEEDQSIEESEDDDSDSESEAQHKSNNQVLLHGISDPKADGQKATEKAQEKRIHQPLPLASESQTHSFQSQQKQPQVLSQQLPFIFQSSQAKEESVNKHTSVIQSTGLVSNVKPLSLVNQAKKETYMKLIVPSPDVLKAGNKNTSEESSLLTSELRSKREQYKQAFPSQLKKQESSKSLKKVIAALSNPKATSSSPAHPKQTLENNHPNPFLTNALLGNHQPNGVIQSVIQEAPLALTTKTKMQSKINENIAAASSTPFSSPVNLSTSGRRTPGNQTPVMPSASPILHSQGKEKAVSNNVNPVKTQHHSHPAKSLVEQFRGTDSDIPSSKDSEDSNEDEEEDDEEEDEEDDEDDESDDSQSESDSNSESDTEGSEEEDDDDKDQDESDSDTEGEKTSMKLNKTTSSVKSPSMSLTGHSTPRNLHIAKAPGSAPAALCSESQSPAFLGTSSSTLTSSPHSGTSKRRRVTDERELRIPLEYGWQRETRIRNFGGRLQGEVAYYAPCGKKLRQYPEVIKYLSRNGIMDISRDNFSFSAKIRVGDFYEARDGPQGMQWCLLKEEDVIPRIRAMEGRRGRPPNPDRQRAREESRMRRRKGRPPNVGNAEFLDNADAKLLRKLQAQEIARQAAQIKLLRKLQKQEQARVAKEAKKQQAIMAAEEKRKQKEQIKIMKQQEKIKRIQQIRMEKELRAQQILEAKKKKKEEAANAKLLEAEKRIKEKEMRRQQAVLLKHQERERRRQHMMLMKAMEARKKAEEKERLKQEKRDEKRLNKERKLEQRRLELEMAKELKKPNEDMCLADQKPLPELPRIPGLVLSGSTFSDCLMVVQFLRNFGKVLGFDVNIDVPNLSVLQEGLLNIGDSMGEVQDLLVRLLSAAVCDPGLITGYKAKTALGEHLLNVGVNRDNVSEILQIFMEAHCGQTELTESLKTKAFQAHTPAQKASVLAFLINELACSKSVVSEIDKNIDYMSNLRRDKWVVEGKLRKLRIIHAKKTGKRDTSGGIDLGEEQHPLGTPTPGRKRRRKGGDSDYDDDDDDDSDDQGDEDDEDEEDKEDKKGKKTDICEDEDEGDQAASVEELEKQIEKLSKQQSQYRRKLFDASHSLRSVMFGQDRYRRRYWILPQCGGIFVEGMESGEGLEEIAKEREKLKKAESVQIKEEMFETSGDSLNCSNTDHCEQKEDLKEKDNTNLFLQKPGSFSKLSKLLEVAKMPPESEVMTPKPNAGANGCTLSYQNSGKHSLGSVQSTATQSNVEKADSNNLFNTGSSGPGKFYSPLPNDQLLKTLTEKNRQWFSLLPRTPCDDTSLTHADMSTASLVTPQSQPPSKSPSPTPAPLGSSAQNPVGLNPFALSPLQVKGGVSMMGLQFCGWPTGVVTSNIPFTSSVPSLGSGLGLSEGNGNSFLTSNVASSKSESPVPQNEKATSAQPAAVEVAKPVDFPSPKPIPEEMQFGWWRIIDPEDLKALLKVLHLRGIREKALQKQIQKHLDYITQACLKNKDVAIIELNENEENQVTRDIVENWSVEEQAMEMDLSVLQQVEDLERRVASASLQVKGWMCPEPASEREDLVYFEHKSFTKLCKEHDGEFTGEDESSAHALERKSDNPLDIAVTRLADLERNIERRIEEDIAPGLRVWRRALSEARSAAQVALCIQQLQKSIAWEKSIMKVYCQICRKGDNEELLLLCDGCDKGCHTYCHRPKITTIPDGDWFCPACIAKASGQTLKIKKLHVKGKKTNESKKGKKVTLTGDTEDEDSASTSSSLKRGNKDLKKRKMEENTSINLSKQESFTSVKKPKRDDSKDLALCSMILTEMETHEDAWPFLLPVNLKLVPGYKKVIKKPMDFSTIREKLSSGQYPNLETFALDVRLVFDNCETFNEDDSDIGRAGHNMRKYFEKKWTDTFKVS
#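 Complex of BAZ2B and biotin-H3K14Ac (50 nM apiece) forms over 30 min at RT, then faces library compounds up to 110 uM for another 30 min; AlphaScreen beads added, 20 min dark incubation, luminescence read.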
# PLK1 PBD block: inhibitors of human PLK1 polo-box domain binding | Potency, µM, inactives show max response, negative = inhibition, most hits filed as inhibitors | Plk1 PBD binding of FITC phosphopeptide, fluorescence polarization | AID 720504 | 360,000 compounds, 2.8% hits; further: series mostly up to about 57 µM; on the % scale 0 is the no-effect control and ±100 the full control effect; nearly all actives have a fitted effect of over 65% in size
# * = called active by the depositor; ? = inconclusive; · = no result shown; ! = not confirmed by another sample; [ ] = dose if it differs, or a comment. The call rests on the fitted dose curve; in most records, active means well fitted curve in the direction sought with a large enough effect; inconclusive means small, poorly fitted or top-dose-only effect, or another doubt; inactive means no such curve, though single readings can be large; an effect the other way counts as inactive or inconclusive. Potency means the concentration at half of the fitted maximal effect.
SMILES,HP1b binding inh,Sfp inh,G9a inh,JMJD2A Tudor inh,BAZ2B inh,PLK1 PBD block
O=C(/C=C/c1ccccc1)Nc1ccc2c(c1)C(=O)NC2=O,33.5%,-5.5%,-3.1%,-15.6%,-6.3%,4.3%
Cc1ccc(C)c2[nH]c(=O)c(CN(Cc3ccco3)C(=S)NCC3CCCO3)cc12 (centres undefined),-5.8%,-17.6%,39.8µM*,-19.7%,?,-8.6%
COC(=O)c1c(NC(=S)Nc2ccc(C(=O)N3CCOCC3)cc2)sc2c1CCC2,9.8%,?,50.1µM*,-16.3%,-23.3%,-20.8%
COc1ccc(CNc2ncnc3c2nc2n3CCCC2)cc1,30.4%,·,-24.6%[59 µM],-10.6%,-0.8%,·
O=C(NCCN1C(=O)S/C(=C\c2ccc(F)cc2)C1=O)C1CCN(S(=O)(=O)c2cccs2)CC1,-10.3%,-4.8%,-3.8%,?,-2.9%,26.7µM*
Cc1nnc(SCC2=C(C(=O)O)N3C(=O)C(NC(=O)COc4ccccc4)C3SC2)s1 (centres undefined),?,·,10.9%[0.501 µM],?,?,18.9µM*
COc1ccc(C(=O)COC(=O)C(C)N2C(=O)C3C4CCC(C4)C3C2=O)cc1 (centres undefined),10.4%,10.9%,5.7%[12.7 µM],-12.0%,37.6%,-8.3%
CCOc1cc(/C=C2/C(=O)ON=C2C)ccc1O,4.3%,-19.4%,50.1µM*,-4.0%,-38.1%,-3.8%
COc1ccc(-n2c(-c3ccc(Cl)cc3)c[nH]c2=S)cc1,19.9%,56.2µM*,?,-21.7%,?,-4.2%
Cn1c(N)c(C(=O)COC(=O)c2cc(-c3ccco3)nc3ccccc23)c(=O)n(Cc2ccccc2)c1=O,·,44.7µM*,7.94µM*,·,?,·
O=C(c1cccs1)N1CCN(C/C=C/c2ccccc2)CC1,21.7%,1.3%,-1.8%[2.33 µM],-7.5%,-0.8%,2.0%
COCCOc1ccc(C(F)(F)F)cc1NC(=O)COC(=O)c1cc([N+](=O)[O-])ccc1N1CCOCC1,6.0%,5.3%,19.6%,-30.3%,-22.0%,2.3%
O=S(=O)(Nc1nc2ccccc2s1)c1ccc(Cl)s1,11.6%,11.8%,?,-3.3%,0.8%,?
COc1ccc2c3c1O[C@H]1C[C@H](O)C=C[C@@]31CCN(C)C2,·,7.3%,·,·,·,·
CC(C)C[C@@H](CNCC(=O)[C@H](Cc1ccccc1)NC(=O)c1[nH]cnc1C(=O)N[C@@H](C)CN)NC(=O)c1nc[nH]c1C(=O)N[C@@H](C)C(=O)O,55.5%,·,·,79.4µM*,·,-22.0%
CCOC(=O)C1CCN(C(=O)Nc2ccc3nc(-c4ccco4)c(-c4ccco4)nc3c2)CC1,39.8µM*,14.1µM*,1.58µM*,79.4µM*,11.2µM*,11.9µM*
C=CCSc1nnc(C)c(/C=C/Nc2ccc(Cl)cc2)n1,-8.6%,-11.5%,?,39.8µM*,-20.9%,?
Cc1cc(C)c(S(=O)(=O)N2CCN(C(=O)c3ccc(-n4cncn4)c([N+](=O)[O-])c3)CC2)c(C)c1,-4.5%,·,?,-34.5%,1.4%,-6.5%
C[C@H](CO)N1C[C@H](C)[C@@H](CN(C)C(=O)c2ccc3c(c2)OCO3)Oc2cc(/C=C/c3ccccc3)ccc2S1(=O)=O,·,·,·,·,·,3.5%
CCN(c1ccc(NC(=O)CSc2nnc3nc(C)cc(C)n23)cc1)C(C)C,-4.8%,3.6%,44.7µM*,-32.0%,?,-5.3%
CCN1CCN(c2nc3ccccc3nc2C(C#N)C(=O)OCc2ccccc2)CC1 (centres undefined),-5.7%,3.5%,39.8µM*,?,-35.2%,-3.1%
Cn1c(=O)n(C)c2cc(S(=O)(=O)Nc3ccccc3C(=O)O)ccc21,20.0%,19.5%,8.2%,-18.2%,-31.1%,-18.5%
Cc1ccc(CNC(=O)c2cc(=O)c3cc(C)cc(C)c3o2)cc1,26.8%,·,-36.5%[59 µM],-11.8%,-8.3%,·
COc1ccccc1N1C(=O)c2cccc3c(C(=O)O)ccc(c23)C1=O,-7.9%,-1.9%,-11.1%,79.4µM*,-5.5%,-8.1%
c1ccc(-c2ccccc2OCCN2CCOCC2)cc1,20µM*,-32.3%,10µM*,14.1µM*,79.4µM*,-4.3%
SMILES,HP1b binding inh,Sfp inh,G9a inh,JMJD2A Tudor inh,BAZ2B inh,PLK1 PBD block
CCCNC(=O)c1ccc(N2CCC3(CC2)CC(c2ccccc2)=NO3)c(NC(=O)Cc2ccc(F)cc2)c1,28.3%,6.3%,50.1µM*,-32.2%,?,1.4%
Clc1ccc(CCNc2nc3cc(Cl)c(Cl)cc3n3cnnc23)cc1,11.9%,·,9.0%[59 µM],-9.9%,0.8%,·
CCN(CC)c1ccc(N)cc1,12.6µM*,·,-4.0%[0.501 µM],17.8µM*,31.6µM*,4.4%
CC1CC(=O)c2cc(-c3ccccc3)oc2C1 (centres undefined),·,·,·,·,·,4.2%
CN1CCc2c(sc(NC(=O)Cc3ccccc3)c2C#N)C1,4.0%,-26.9%,44.7µM*,-16.9%,-10.2%,?
CC1CCN(C(=S)c2cn(Cc3ccc(F)cc3)c3ccccc23)CC1,-5.7%,13.9%,0.5%,?,?,-7.1%
CC12CCC(C)(c3nc4ccccc4nc31)C2(C)C,1.3%,6.6%,15.3%[59 µM],?,3.3%,29.9µM*
O=C(Nc1cccc2cccnc12)c1cccc2ccccc12,45.2%,-6.9%,8.3%[59 µM],-3.4%,-2.6%,1.4%
CCN(CC)C(=O)CSc1nc2cc3c(cc2c(=O)n1Cc1ccc(OC)cc1)OCO3,18.0%,13.1%,?,79.4µM*,56.2µM*,-26.4%
CCCCN(CC)CCCNC(=O)c1nn(-c2ccc(OC)cc2)c(=O)c2c1c1ccccc1n2C,11.7%,·,-0.1%[59 µM],-20.7%,·,·
CNc1c2c(nn1C)CCCC2,39.8µM*!,-1.6%,?,20µM*!,?,2.5%
Fc1ccc(C2CCNCC2COc2ccc3c(c2)OCO3)cc1 (centres undefined),?,-2.4%,50.1µM*,?,?,-23.2%
Cc1cc(=O)[nH]c(SCC(=O)Nc2nc3c(s2)CCCC3)n1,24.8%,13.2%,0.4%,-7.5%,-8.5%,-10.6%
O=C(CC(c1ccccc1)C1CCCCC1=O)c1ccco1 (centres undefined),13.1%,-9.5%,4.6%[59 µM],-15.6%,1.9%,-7.8%
C=CCNCCOc1ccc(C)cc1[N+](=O)[O-],?,-11.8%,·,50.1µM*,39.8µM*,-8.2%
O=C(CCn1cnnn1)Nc1ccc(Cl)cc1Cl,10.2%,14.1%,33.1%[12.7 µM],-21.3%,?,3.77µM*
COC(=O)c1cc(O)cc(OC)c1Oc1cc(C)cc(O)c1C(=O)O,?,56.2µM*,?,20µM*,8.91µM*,-10.8%
COCCCN(Cc1ccco1)C(=O)c1cc2c(s1)-c1ccc(Cl)cc1S(=O)(=O)C2,42.1%,14.8%,13.4%,-9.9%,-16.1%,-7.6%
CC1CCC(NC(=O)CN2C(=O)NC3(CCCCC3C)C2=O)CC1 (centres undefined),21.5%,·,13.8%[12.7 µM],-7.5%,-2.3%,-3.5%
CCOC(=O)C1C(=O)CC(C)(O)C(C(=O)OCC)C1c1ccco1 (centres undefined),-17.4%,9.7%,-34.2%[12.7 µM],-19.1%[11.4 µM],9.2%,3.36µM*
